Reference: the supplement of paper PMC11732987, “Enantioselective OTUD7B fragment discovery through chemoproteomics screening and high-throughput optimisation” (Communications Chemistry, 2025)

What was measured:
Assay in all cases: log2 ratio of Biotin-Ahx-Ub-VS probe labelling (fragment/DMSO); higher = less target engagement (more negative = stronger competition), active = hit call of the paper (q ≤ 0.05, log2 ratio ≤ -1)
Conditions in all cases: compound concentration: 200 uM; treatment time: 3 h
[1] = molecular target: T1, USP42 (UniProt Q9H9J4)
T1 sequence (whole entry): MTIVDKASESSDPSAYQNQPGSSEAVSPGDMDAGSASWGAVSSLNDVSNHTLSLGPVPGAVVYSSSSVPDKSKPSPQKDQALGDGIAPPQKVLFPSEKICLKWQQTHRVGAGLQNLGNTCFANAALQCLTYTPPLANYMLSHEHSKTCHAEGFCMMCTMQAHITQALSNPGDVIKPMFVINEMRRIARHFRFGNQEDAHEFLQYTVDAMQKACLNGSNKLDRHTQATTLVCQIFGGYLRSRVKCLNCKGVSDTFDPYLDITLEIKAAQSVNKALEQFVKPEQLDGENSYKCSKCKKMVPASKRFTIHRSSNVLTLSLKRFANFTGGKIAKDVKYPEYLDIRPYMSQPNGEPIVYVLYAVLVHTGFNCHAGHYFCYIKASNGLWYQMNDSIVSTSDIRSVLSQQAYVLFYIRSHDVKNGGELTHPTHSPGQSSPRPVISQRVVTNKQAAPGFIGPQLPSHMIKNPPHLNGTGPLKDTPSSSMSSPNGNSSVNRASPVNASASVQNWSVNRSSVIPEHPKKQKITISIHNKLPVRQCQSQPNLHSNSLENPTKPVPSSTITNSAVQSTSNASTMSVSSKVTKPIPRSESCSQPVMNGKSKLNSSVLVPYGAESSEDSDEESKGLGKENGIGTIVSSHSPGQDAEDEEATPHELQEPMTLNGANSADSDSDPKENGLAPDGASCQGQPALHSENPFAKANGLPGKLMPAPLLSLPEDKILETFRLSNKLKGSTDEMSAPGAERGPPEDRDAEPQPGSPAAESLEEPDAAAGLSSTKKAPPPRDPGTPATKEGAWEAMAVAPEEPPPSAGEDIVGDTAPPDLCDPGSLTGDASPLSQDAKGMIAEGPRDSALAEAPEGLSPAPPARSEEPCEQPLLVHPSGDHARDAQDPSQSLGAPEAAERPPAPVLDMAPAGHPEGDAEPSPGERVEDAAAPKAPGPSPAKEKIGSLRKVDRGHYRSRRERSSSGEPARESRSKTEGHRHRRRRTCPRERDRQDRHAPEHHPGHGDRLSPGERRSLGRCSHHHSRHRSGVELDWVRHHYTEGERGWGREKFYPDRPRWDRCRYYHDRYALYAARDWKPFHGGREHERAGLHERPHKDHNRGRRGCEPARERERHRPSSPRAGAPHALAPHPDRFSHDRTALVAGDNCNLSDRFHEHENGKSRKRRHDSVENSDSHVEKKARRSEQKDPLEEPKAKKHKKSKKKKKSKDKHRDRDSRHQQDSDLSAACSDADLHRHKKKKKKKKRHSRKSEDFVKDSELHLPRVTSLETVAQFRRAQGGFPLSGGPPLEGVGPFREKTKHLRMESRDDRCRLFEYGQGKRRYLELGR
Outline: (§1)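 Each value is an average log2 ratio of fragment to vehicle, tested by unpaired t-test. The underlying Spectronaut label-free quantities were global-median-normalised, and only proteins with ≥2 unique peptides were included. Triplicate HEK293T lysate samples (495 µg) were exposed to fragment at 200 µM or vehicle for 3 h, then to Biotin-Ahx-Ub-VS at 0.5 µM final for 1 h, before NeutrAvidin enrichment of labelled DUBs, LysC and trypsin digestion, and diaPASEF LC-MS/MS.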

[2] = molecular target: USP46 (UniProt P62068)
Sequence of USP46 (P62068 whole entry): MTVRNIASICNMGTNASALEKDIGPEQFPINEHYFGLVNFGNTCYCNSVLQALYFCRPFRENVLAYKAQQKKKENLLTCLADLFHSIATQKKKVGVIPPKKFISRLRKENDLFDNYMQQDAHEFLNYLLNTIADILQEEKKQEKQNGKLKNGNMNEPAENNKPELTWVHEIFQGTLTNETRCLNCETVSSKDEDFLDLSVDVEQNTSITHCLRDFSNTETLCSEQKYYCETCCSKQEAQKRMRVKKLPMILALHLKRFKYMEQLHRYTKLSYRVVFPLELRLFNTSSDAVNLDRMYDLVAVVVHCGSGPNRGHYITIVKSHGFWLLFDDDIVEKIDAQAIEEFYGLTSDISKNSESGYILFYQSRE
Outline: as §1

[3] = molecular target: T2, USP47 (UniProt Q96K76)
T2 sequence (whole entry): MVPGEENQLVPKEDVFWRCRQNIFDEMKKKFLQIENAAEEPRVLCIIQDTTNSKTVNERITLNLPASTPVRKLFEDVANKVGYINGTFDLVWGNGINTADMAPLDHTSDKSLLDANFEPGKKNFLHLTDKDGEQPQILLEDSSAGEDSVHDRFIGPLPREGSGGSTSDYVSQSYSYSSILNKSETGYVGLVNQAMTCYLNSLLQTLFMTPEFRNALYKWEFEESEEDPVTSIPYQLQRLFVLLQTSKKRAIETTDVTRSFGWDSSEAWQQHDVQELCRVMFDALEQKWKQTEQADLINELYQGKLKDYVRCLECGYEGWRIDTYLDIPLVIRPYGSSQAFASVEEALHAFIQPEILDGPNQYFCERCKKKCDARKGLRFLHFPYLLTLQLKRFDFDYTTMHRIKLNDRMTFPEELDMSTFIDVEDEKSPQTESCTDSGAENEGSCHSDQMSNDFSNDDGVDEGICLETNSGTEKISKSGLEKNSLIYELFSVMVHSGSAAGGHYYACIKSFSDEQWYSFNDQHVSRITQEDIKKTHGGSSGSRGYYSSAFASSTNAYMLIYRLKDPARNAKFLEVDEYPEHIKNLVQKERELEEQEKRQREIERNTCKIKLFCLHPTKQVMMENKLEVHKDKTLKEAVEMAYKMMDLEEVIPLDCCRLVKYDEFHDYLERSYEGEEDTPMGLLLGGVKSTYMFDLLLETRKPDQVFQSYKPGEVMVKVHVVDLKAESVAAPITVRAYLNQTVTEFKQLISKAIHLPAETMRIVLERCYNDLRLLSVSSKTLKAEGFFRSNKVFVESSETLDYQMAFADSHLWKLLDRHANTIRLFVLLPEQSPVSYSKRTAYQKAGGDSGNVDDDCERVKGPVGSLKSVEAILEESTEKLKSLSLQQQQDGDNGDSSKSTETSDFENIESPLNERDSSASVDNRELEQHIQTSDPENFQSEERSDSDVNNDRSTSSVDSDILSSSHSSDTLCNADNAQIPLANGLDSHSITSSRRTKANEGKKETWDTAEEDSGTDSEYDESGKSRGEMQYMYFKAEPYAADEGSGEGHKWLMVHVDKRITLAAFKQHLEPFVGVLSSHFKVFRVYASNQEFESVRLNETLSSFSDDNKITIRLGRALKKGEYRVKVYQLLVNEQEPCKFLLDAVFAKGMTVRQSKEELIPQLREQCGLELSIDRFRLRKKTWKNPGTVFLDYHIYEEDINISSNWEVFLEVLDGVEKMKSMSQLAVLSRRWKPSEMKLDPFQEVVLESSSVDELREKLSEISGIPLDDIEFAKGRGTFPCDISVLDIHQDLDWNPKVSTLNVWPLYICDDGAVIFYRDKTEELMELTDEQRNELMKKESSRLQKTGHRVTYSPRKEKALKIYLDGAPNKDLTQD
Outline: as §1

[4] = molecular target: T3, USP48 (UniProt Q86UV5)
T3 sequence (whole entry): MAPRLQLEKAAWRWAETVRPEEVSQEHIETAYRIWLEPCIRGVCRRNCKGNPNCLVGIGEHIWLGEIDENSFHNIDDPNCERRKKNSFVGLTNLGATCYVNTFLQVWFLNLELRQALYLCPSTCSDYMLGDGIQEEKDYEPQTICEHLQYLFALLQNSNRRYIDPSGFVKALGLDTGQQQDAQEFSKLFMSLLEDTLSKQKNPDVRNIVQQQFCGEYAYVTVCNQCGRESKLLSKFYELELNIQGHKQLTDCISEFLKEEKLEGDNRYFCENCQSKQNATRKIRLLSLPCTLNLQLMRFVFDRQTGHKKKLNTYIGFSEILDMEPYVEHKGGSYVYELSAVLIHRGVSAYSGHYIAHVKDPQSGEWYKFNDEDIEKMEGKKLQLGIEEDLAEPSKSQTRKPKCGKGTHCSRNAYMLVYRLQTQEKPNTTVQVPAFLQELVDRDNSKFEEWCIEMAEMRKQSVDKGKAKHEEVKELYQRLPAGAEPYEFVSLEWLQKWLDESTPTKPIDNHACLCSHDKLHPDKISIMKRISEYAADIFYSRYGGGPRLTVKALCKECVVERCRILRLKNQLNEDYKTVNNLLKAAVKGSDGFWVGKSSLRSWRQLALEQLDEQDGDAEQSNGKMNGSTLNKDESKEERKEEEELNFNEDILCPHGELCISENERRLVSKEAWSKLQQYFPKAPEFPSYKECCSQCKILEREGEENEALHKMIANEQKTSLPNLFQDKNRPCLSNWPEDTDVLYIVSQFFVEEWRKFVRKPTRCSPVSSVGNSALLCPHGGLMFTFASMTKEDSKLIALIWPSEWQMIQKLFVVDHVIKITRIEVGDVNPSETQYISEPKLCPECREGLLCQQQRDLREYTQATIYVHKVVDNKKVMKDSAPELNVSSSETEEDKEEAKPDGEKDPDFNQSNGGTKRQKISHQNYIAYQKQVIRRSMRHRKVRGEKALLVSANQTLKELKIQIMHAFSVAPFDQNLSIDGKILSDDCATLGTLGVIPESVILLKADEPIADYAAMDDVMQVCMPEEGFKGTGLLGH
Outline: as §1

[5] = molecular target: T4, USP5 (UniProt P45974)
T4 sequence (whole entry): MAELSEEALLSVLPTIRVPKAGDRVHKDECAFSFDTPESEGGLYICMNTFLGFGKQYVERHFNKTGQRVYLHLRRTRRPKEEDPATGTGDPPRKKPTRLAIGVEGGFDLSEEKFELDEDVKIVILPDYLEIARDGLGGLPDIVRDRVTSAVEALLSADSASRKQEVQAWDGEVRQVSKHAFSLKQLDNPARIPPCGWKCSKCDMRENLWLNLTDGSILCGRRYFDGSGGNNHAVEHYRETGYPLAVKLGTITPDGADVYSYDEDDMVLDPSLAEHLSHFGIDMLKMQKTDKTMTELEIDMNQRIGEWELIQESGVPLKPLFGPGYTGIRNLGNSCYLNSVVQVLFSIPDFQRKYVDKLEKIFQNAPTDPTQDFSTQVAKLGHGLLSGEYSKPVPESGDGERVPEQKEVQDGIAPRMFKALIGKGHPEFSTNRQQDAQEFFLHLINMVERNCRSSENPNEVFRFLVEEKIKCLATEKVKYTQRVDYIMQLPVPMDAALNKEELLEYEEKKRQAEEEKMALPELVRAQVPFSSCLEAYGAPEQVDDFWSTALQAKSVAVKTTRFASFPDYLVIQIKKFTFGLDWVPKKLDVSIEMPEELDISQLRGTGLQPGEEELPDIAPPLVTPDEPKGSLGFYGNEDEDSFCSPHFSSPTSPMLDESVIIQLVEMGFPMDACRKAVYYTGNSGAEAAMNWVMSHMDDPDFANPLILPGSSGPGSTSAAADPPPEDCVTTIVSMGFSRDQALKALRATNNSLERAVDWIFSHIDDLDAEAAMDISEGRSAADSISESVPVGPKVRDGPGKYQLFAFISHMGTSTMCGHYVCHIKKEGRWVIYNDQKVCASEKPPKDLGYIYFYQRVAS
Outline: as §1

[6] = molecular target: USP54 (UniProt Q70EL1)
Sequence of USP54 (Q70EL1 whole entry): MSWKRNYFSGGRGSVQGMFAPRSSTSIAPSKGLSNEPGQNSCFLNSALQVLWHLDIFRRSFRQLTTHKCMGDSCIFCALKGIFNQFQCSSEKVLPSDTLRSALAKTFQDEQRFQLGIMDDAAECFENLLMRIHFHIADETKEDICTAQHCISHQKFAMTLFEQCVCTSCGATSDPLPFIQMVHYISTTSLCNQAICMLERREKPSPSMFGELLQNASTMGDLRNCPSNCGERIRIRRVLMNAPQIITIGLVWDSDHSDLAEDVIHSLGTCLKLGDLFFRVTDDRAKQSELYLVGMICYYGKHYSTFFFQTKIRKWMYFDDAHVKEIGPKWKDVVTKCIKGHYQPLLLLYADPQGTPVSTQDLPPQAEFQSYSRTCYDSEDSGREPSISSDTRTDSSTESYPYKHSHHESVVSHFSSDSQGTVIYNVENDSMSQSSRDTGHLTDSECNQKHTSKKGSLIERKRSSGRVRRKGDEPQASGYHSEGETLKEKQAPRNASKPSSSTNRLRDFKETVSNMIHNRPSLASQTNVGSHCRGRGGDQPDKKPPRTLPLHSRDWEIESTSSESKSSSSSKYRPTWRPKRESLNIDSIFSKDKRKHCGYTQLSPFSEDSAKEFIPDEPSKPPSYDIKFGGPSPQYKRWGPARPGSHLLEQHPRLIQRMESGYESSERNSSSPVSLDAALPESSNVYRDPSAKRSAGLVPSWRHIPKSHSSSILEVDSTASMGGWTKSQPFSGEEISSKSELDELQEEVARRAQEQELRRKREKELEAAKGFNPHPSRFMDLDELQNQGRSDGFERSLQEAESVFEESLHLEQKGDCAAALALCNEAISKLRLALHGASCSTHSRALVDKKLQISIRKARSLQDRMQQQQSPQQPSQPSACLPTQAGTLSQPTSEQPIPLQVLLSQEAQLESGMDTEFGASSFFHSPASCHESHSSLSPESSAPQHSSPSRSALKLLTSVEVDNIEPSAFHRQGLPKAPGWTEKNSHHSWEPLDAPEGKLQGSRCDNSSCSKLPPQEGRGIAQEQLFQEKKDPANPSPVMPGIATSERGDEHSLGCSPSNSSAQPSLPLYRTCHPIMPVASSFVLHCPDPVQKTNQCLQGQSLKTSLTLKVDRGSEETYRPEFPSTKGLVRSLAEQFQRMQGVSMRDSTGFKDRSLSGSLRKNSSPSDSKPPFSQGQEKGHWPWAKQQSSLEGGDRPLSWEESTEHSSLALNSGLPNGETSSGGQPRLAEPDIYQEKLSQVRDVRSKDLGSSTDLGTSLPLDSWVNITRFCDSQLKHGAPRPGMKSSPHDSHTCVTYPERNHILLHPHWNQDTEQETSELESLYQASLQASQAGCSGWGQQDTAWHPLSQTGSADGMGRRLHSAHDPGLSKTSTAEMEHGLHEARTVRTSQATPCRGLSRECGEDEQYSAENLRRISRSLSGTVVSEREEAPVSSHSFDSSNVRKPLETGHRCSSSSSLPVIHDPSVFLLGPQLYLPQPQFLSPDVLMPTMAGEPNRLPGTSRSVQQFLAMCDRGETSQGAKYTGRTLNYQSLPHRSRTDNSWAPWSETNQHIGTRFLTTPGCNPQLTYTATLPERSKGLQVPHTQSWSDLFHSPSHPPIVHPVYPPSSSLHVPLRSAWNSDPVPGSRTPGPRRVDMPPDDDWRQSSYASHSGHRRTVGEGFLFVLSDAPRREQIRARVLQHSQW
Outline: as §1

[7] = molecular target: USP7 (UniProt Q93009)
Outline: as §1

[8] = molecular target: T5, USP8 (UniProt P40818)
T5 sequence (whole entry): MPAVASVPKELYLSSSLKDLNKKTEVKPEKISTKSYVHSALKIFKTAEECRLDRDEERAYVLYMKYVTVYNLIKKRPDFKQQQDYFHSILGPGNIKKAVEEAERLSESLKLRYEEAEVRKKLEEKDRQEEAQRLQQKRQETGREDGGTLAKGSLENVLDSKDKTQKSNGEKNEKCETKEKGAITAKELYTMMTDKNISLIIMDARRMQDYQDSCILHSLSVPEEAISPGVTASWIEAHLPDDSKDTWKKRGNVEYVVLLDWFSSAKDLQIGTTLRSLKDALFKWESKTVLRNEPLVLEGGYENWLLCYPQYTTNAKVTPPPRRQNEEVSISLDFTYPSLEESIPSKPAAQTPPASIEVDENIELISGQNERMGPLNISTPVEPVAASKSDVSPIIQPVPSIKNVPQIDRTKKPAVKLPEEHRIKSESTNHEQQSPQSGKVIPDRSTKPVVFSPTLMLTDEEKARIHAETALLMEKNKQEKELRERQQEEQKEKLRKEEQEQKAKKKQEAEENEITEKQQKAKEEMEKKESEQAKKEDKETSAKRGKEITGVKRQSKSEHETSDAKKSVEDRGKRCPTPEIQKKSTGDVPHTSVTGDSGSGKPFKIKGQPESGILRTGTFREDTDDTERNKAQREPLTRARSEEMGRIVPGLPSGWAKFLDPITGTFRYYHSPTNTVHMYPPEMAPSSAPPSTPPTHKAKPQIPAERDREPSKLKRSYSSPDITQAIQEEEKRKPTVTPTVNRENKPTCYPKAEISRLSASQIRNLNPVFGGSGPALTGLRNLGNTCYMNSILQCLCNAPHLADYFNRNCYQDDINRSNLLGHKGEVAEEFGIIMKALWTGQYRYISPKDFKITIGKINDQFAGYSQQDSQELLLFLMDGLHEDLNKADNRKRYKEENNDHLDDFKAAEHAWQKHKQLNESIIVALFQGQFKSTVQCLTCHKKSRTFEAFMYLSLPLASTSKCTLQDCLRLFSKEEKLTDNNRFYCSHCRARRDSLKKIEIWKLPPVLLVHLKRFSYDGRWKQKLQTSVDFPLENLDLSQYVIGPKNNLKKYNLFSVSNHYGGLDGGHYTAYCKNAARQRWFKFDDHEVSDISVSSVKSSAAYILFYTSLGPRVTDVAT
Outline: as §1

[9] = molecular target: USP9X (UniProt Q93008)
Sequence of USP9X (Q93008 whole entry): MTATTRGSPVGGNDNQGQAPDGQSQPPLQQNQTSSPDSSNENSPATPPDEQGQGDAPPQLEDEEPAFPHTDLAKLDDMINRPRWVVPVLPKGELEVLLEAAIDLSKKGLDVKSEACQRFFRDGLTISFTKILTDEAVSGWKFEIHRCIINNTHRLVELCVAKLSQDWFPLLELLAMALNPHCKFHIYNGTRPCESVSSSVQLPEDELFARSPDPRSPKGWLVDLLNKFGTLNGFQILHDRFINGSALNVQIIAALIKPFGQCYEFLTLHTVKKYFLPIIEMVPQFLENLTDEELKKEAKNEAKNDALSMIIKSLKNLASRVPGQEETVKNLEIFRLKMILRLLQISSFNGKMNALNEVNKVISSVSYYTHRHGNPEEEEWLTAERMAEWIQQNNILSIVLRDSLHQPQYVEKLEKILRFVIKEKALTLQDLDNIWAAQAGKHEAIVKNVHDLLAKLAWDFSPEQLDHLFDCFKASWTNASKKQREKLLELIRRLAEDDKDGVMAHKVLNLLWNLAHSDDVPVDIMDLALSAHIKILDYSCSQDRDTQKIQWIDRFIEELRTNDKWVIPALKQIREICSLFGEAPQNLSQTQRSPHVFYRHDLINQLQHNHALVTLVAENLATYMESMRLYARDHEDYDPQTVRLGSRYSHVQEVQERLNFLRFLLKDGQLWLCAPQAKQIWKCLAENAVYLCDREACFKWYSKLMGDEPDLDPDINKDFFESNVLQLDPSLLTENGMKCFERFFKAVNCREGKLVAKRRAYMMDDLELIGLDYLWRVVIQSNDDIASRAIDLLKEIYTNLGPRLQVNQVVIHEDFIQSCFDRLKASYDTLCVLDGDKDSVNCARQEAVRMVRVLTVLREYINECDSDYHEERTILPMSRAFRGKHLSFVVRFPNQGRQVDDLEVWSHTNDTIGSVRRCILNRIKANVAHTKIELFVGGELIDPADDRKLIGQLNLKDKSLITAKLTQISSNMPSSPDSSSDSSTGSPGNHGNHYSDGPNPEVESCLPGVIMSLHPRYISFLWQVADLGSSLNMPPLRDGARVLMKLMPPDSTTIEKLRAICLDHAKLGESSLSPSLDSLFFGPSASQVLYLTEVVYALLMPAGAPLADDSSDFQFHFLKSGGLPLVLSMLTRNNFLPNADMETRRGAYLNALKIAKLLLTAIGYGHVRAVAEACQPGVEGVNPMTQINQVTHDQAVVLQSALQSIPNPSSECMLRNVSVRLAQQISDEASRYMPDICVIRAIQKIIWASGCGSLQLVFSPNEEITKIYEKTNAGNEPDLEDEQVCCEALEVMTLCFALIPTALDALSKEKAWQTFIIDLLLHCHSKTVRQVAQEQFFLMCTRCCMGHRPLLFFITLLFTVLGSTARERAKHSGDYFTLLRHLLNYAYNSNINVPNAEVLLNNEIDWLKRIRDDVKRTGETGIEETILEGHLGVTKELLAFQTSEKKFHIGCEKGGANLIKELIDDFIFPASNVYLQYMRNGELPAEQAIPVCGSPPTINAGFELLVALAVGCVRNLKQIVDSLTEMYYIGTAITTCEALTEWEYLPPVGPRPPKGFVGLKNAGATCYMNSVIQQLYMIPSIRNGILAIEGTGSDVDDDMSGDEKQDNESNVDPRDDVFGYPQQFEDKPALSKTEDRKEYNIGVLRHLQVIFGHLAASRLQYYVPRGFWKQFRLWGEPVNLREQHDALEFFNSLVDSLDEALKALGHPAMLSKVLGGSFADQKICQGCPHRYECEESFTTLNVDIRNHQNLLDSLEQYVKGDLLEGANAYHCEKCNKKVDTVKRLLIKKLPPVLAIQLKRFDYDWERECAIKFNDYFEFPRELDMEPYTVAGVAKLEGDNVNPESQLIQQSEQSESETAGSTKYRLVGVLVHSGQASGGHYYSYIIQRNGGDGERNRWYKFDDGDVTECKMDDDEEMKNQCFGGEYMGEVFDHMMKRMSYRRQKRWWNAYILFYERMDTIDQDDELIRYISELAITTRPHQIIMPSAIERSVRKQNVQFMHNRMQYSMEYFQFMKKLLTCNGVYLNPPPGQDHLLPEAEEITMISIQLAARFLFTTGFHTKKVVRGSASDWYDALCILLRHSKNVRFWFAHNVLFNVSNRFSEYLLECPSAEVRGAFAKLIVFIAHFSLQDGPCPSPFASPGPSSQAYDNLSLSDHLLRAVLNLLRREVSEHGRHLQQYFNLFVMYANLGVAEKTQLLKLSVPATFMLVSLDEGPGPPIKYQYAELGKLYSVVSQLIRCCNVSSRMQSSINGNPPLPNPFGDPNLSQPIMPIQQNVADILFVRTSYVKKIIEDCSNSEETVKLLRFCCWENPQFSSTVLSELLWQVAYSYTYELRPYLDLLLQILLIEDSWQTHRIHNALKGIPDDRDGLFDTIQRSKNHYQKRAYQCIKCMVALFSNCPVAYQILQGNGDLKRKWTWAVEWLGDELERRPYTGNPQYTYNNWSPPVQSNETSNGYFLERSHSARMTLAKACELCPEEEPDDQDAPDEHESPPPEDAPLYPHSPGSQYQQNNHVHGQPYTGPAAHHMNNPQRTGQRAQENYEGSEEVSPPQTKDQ
Outline: as §1

[10] = molecular target: UniProt O00487
Sequence of UniProt O00487 (O00487 whole entry): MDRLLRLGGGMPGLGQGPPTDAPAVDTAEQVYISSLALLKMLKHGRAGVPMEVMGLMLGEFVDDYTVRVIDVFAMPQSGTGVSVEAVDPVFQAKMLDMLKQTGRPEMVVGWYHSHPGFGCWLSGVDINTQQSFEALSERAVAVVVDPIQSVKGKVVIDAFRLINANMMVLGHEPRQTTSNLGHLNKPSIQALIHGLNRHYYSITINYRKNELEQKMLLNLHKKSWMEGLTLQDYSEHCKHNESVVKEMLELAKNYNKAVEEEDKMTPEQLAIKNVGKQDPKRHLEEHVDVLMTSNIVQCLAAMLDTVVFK
Outline: as §1

Measured: log2 ratio of Biotin-Ahx-Ub-VS probe labelling

Cc1cc(NC(=O)CCl)n(-c2ccccc2)n1
inactive: [1] 0.45 | [2] -0.023 | [3] -0.584 | [4] 0.128 | [5] -0.00592 | [6] -0.0011 | [7] -0.0104 | [8] -0.118 | [9] 0.0409 | [10] -0.0689
